High-throughput results from PubChem.
Compounds with a hit are over-represented: about 9.4% of the library has one in this group of screens.
Pf growth 96h: P. falciparum growth inhibition at 96 hours | P. falciparum luciferase reporter growth, 96 h | Potency, µM (highest dose often 28.7 µM), for inactives: at the top dose activity change, negative = inhibition, most hits filed as inhibitors | actives 6.9% (n = 320,000); further: on the % scale 0 is the no-effect control and ±100 the full control effect
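Plates of compound plus infected erythrocytes (2% hematocrit, 0.05% parasitemia final) incubate 96 hours, 37 C, 5% CO2. Detection reagent added; reduced luminescence from the parasites' luciferase reporter flags inhibition.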
SARS PLP yeast: SARS-CoV PLP inhibition in yeast; Potency, µM (titrated, usually from 32.9 µM), for inactives: at the highest dose activity, positive = growth rescue, actives largely listed as activators; S. cerevisiae expressing SARS-CoV PLpro, growth rescue; actives 0.19% (n = 330,000); calls by dose curve; further: 0% is about no effect; nearly all actives have a fitted effect of over 55% in size
AMA1-RON2 inh: AMA1-RON2 (P. falciparum) interaction inhibition; AlphaScreen AMA1-biotinylated RON2 peptide binding; Potency, µM (doses to about 58.2 µM), for inactives: top-dose activity change, negative = inhibition, most hits filed as inhibitors; actives 0.2% (n = 360,000);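 further: 0% = vehicle wells and -100% = peptide control; nearly all actives have a fitted effect of over 45% in size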
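AMA1 (3D7) with his tag at 25 nM final met compounds first, then biotinylated RON2 peptide at 25 nM; detection used donor plus acceptor beads, 10 µg/mL apiece, read by AlphaScreen after 30 min at room temperature.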
Pf growth 48h: inhibits P. falciparum growth in the first generation, 48 h | P. falciparum luciferase growth in erythrocytes, 48 h | Potency, µM (top dose mostly 28.7 µM), for the others: at the top dose activity change, negative = inhibition, hits mostly inhibitors | actives 5.9% (n = 310,000); further: on the % scale 0 is the no-effect control and ±100 the full control effect
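Compounds are pin-transferred into medium, infected erythrocytes (2% hematocrit, 0.1% parasitemia final) are added, and plates sit one parasite generation at 37 C in 5% CO2. Detection reagent is then added and luminescence measured.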
* marks the source's active call; other numbers are inactive results; ? = inconclusive; . = no result given; [ ] = dose if it differs, or a comment. Unless noted, the call rests on the fitted dose curve; in most records, active means well fitted curve in the direction sought with a large enough effect; inconclusive means small, poorly fitted or top-dose-only effect, or another doubt; inactive means no such curve, though single readings can be large; an effect the other way counts as inactive or inconclusive. Potency means the concentration at half of the fitted maximal effect.

SMILES | Pf growth 96h | SARS PLP yeast | AMA1-RON2 inh | Pf growth 48h
Cc1c(-c2c(C#N)c(N)nc3c2CCCCCC3)cnn1C | 10µM* | 6% | -2% | ?
COc1cc(OC)c(CN2CCC(CO)(CCOc3ccccc3)CC2)c(OC)c1 | 0% | 0% | -12% | ?
O=C(CN1CCOCC1)Nc1ccc(S(=O)(=O)N2CCCCCC2)cc1 | . | -1% | -8% | -22%
O=C(Cc1cccc(C(F)(F)F)c1)N1CCN(CC(=O)N2CCCC2)CC1 | ? | 8% | 13% | 13µM*
CCOc1ccc(-c2cnc3n2CCC3)cc1 | 15µM* | 2% | -23% | .
O=C(CN1C(=O)C2C3CC(C(Br)C3Br)C2C1=O)Nc1ccc(C(=O)O)cc1 (centres undefined) | 21% | 1% | 0% | 2%
Cc1[nH]n(-c2nc(-c3ccc(Cl)cc3)cs2)c(=O)c1N=Nc1ccc(O)cc1 | 6.6µM* | 0% | 38% | ?
Oc1ccccc1-c1cc(C(F)(F)F)[nH]n1 | 9.3µM* | -4% | . | ?
O=C1C2CCCN2C(c2ccncc2)N1c1ccc(Cl)c(Cl)c1 (centres undefined) | 0.83µM* | -7% | 3% | 13µM*
CCCCc1cc(=O)oc2cc(OCC(=O)N3C[C@H]4C[C@@H](C3)c3cccc(=O)n3C4)c(Cl)cc12 | ? | -12% | 11% | ?
OC(Cc1ccccc1)(c1ccccc1)C1CN2CCC1CC2 (centres undefined) | ? | -3% | 0% | .
CC1/C(=N/O)CC(c2ccccc2)NC1c1ccccc1 (centres undefined) | ? | -14% | -2% | .
COc1cc2nc(C(C)(C)C)oc(=O)c2cc1OC | 33% | -1% | 4% | 22%
C=C(C)COc1ccc(-c2ncncc2-c2ccc(Br)cc2)c(O)c1 | 2.3µM* | -3% | 62% | 1.9µM*
CC1=CC(=O)N(c2cccc(C(F)(F)F)c2)C1c1ccc(Cl)cc1 (centres undefined) | ? | -18% | 5% | 8.3µM*
Cc1cc(NC(=O)c2ccc(Cl)cc2)n(-c2ccccc2)n1 | 5% | 0% | -1% | 2%
Cc1ccc(SCC(=O)Nc2cc(S(=O)(=O)N3CCCCC3)ccc2C)cc1 | . | -1% | 5% | .
N#Cc1cccc(NC(=O)COC(=O)CCc2ccc(S(=O)(=O)N3CCOCC3)cc2)c1 | ? | 1% | -15% | 3%
COc1ccc(S(=O)(=O)N2CCOC23CCN(S(=O)(=O)c2ccc(F)cc2)CC3)cc1 | ? | 1% | -8% | ?
COc1ccc(/C(O)=C2/C(=O)C(=O)N(CCCN(C)C)C2c2ccccc2)cc1Cl (centres undefined) | 17% | -5% | . | 0%
O=C(/C=C/c1ccco1)NC(=S)Nc1ccc(N2CCCC2)cc1 | 204% | 5% | -20% | -25%
CSCC[C@H](NC(=O)[C@@H]1Cc2ccccc2CN1)C(=O)Nc1ccc2c(c1)OCO2 | ? | -5% | 76% | 9.3µM*
CCn1c(COc2ccc(Cl)cc2)nnc1SCC(=O)Nc1ccc2c(c1)OCO2 | 10µM* | 1% | -5% | 10%
CCOC(=O)c1cnc2ccccc2c1NCCc1ccc(OC)c(OC)c1 | 1.7µM* | -1% | ? | 12µM*
O=C1c2ccccc2C2(c3ccc(Cl)cc3)NCCN12 (centres undefined) | 13µM* | 2% | 25% | -14%
SMILES | Pf growth 96h | SARS PLP yeast | AMA1-RON2 inh | Pf growth 48h
CCCC(=O)Nc1nnc(S(=O)(=O)N(CC(C)C)c2ccccc2)s1 | 37% | 1% | -5% | 18%
Fc1cccc(NC(=S)NNc2ccccc2)c1 | 68% | -11% | 24% | ?
Cc1n[nH]c(C)c1S(=O)(=O)N1CCN(c2ccccn2)CC1 | 36% | . | 9% | -4%
Cc1cc(N/N=C/c2cccc([N+](=O)[O-])c2)nc(-n2nc(C)cc2C)n1 | 1µM* | -1% | 3% | ?
COc1cc(OC)cc(C(=O)NCCNC(=O)c2ccccc2)c1 | . | 7% | 0% | -6%
Cc1cc(S(=O)(=O)Nc2c(NC3CCCCC3)c3ccccc3oc2=O)ccc1F | 10µM* | -12% | 7% | 12%
Cc1ccc(C23CC4CC(CC(C(=O)NC(C)C)(C4)C2)C3)cc1 | 9.3µM* | 1% | -2% | -17%
CC1(C)CC(=O)CC2(C1)NCC(c1ccccc1)c1c2[nH]c2ccccc12 (centres undefined) | 10µM* | 1% | -1% | 5.9µM*
Cc1ccc(/C(N)=N/OC(=O)c2ccc3c(c2)OCO3)cc1 | 5.9µM* | -61% | -9% | ?
CC1(C)CC(=O)C2=C(C1)OC(N)=C(C#N)C2c1cccs1 (centres undefined) | 21% | -2% | 0% | ?
CNCC(=O)Nc1ccc(OC(F)(F)F)cc1 | 15% | -3% | 20% | -4%
CC(C)Oc1ccc(CN2CCCC(CO)(Cc3ccc(F)cc3)C2)cc1 (centres undefined) | 10% | 2% | 2% | ?
Cc1ccccc1NC(=O)NCC1CCCO1 (centres undefined) | . | . | 0% | 25%
CCn1c(=O)c(C(=O)NCc2ccc(OC)cc2)c(O)c2ccccc21 | 21% | 6% | 4% | -9%
COc1ccc(-c2cnc(N)nc2-c2ccc(OC)cc2)cc1 | -19% | -1% | -11% | -20%
Cc1ccc(S(=O)(=O)N(C)C)cc1NC(=O)c1cc(C(C)(C)C)nn1Cc1ccccc1 | 7.4µM* | -1% | 0% | ?
CC1CCN(CCCNC(=O)c2ccc3c(=O)n(Cc4ccc(Cl)cc4)c(=S)[nH]c3c2)CC1 | 33%[5.75 µM] | 1% | 44% | 13µM*
CNc1oc(-c2ccc(C)cc2)nc1P(=O)(c1ccccc1)c1ccccc1 | 15µM* | -2% | -11% | 0.12µM*
COc1ccccc1CNC(=O)c1ccccc1C(=O)NC(C)(C)C(=O)NCc1ccccc1OC | 13µM* | 2% | 0% | 2%
Cc1cc(C)cc(N2C(=O)CN(Cc3sccc3C)C2=S)c1 | ? | -4% | 11% | 9.3µM*
CCOC(=O)C1CCN(Cc2nnnn2CCc2ccccc2)CC1 | 0% | 1% | -4% | 92%
COc1ccc(C2=Nc3ccccc3NC(=O)C2N(C(=O)c2ccnc3ccccc23)c2ccccc2)cc1 (centres undefined) | . | . | -1% | .
COCCOC(=O)c1[nH]c2c(c1C)C(=O)CC(c1ccccc1)C2 (centres undefined) | ? | 9% | -1% | ?
COc1ccc(C2C(C(=O)OC3CCCCC3)=C(C)Nc3nnnn32)c(OC)c1OC (centres undefined) | 5% | 6% | 6% | 9.3µM*
O=C(c1ccc2ccccc2c1)N1CCN(c2ccc([N+](=O)[O-])c(N3CCOCC3)c2)CC1 | 8.3µM* | -8% | 13% | 7.4µM*
CCCC(=O)Nc1c(-c2ccccc2)c(=O)c(C)nn1-c1ccccc1 | -6% | 2% | -9% | 2%
CCOc1ccc(S(=O)(=O)NC(C)(C)C)cc1-c1nc2c(C(C)(C)C)nn(C)c2c(=O)[nH]1 | -97% | ? | -8% | 4.7µM*
